Data published in PubChem BioAssay AID588795 (National Center for Advancing Translational Sciences (NCATS), 2011).
The whole screen tested about 390,000 compounds, of which about 1,400 (0.36%) were called active. About 2% were inconclusive and are not listed. Calls come from the whole dose curve; as a rule, active = well fitted inhibition curve with a large enough effect; inconclusive = small, poorly fitted or top-dose-only effect; inactive = no such curve, though single readings can be large or run the other way. The full list was thinned out, with actives kept by preference.

Molecular target: Flap endonuclease 1 (Homo sapiens) (UniProt P39748)
Sequence (P39748 whole entry, looked up): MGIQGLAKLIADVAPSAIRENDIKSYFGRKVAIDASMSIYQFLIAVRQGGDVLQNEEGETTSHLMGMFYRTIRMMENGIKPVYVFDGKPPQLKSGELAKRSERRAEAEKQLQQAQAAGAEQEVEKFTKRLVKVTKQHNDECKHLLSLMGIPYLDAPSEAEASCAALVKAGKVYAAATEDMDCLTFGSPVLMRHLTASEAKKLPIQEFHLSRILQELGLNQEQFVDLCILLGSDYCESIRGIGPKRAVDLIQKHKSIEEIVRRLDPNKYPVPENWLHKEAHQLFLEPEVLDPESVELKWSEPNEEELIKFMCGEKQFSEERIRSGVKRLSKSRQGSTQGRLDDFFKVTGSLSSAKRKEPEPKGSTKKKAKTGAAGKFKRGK
Experiment: qHTS Assay for the Inhibitors of Human Flap endonuclease 1 (FEN1). Note: nearly all actives have a fitted effect of over 65% in size.
Details: Recombinant FEN1 flap cleavage, fluorescence, 15 min; series mostly up to 114 µM; activity change, negative = inhibition: at the top concentration
Source text: The major human flap endonuclease FEN1 is an efficient structure-specific enzyme that recognizes and cleaves a 5'-unannealed DNA flap. It belongs to the RAD2 family nucleases, which are involved in DNA metabolism and are highly conserved in prokaryotes and eukaryotes. FEN1 is a key enzyme in DNA replication, repair and maintenance of genomic stability. 5'-flap removal by FEN1 is critical for Okazaki fragment processing during lagging strand DNA synthesis, long-patch base excision repair (LP BER), and regulating or facilitating recombination events. […] Deletion of the yeast FEN1 gene, i.e. rad27, results in an increased frequency of short DNA (3-32 bp) repeats, micro- and mini-satellite formation, trinucleotide repeat expansion, spontaneous recombination events, and a severe growth defect in association with cell cycle arrest in late S/G2 phase. […] Cells from fen1-/- blastocysts show increased apoptotic cell death after ionizing radiation treatment, and chicken cells lacking the fen1 gene are hypersensitive to DNA alkylating agents, e.g. methylmethane sulfonate (MMS) and N-methyl-N'-nitro-N-nitrosoguanidine (MNNG), as well as hydrogen peroxide.
NIH Chemical Genomics Center [NCGC]
NIH Molecular Libraries Probe Centers Network [MLPCN]
Assay Submitter (PI): David Wilson, National Institute of Aging
Three uL of reagents (buffer in column 3 and 4 as negative control and 10 nM FEN1 in columns 1, 2, and 5-48) were dispensed into 1,536-well black solid-bottomed plate. Compounds (23 nL) were transferred via Kalypsys pin tool equipped with 1536-pin array (10 nL slotted pins, V&P Scientific, San Diego, CA). The plates were then incubated for 15 min at room temperature, and 1 uL substrate (50 nM final concentration) were added to start the reaction read twice at 0 min read and 15 min on ViewLux reader. Throughout the screen, reagent bottle and all liquid lines were chilled and made light-tight to minimize reagent degradation. All screening operations were performed on a fully integrated robotic system (Kalypsys, San Diego, CA) containing one RX-130 and two RX-90 anthropomorphic robotic arms (Staubli, Duncan, SC). Library plates were screened starting from the lowest and proceeding to the highest concentration, and a "double-dipping" step of the highest concentration was required to access higher concentrations of compounds. Vehicle-only plates, with DMSO being pin-transferred to the entire column 5-48 compound area, were inserted uniformly at the beginning and the end of each library in order to monitor for and record any shifts in the background, which can be affected by reagent dispensers or loss in enzyme activity overtime. Screening data was corrected, normalized, and concentration-effect relationships were derived by using publicly-available curve fitting algorithms developed in-house (http://ncgc.nih.gov/pub/openhts). A four parameter Hill equation was fitted to the concentration-response data by minimizing the residual error between the modeled and observed responses.
% is set by controls: 0 for no effect and ±100 for the full control effect; potency is the fitted concentration of half-maximal effect.

Activity change, negative = inhibition, inactive:
CN(C(=N)N)c1ccc(/C=C2\C=Cc3ccccc32)cc1 -10.5%, O=C1O/C(=C\c2ccc(O)cc2)C(O)=C1c1ccc(O)cc1 -7.29%, Cc1ccc(Nc2nnc(-c3ccc(C)c(S(=O)(=O)N4CCCCC4)c3)c3ccccc23)cc1 -20.8%, Cn1c(COc2ccccc2C(C)(C)C)nc2ccccc21 -2.63%, CCOc1ncccc1C(=O)NNC(=O)c1cccc(S(=O)(=O)Nc2ccccc2OC)c1 0.756%, O=C(Nc1ccc(N2CCOCC2)cc1)c1ccc(-c2ccccc2[N+](=O)[O-])o1 -16%, COc1cccc(OC)c1C(=O)Nc1ccc2c(c1)n(C)c(=O)n2C 3.61%, COc1ccc(Cn2c(=O)[nH]c3cc(C(=O)N4CCN(C(=O)c5ccco5)CC4)ccc3c2=O)cc1 -29.9%, CC(C)(C)OC(=O)N1CCC(c2c(C(=O)NCc3ccccn3)cnn2-c2ccc(F)cc2)CC1 17.5%, O=C(CSc1nc(=O)n(Cc2cccnc2)c2c1CCC2)Nc1ccc(F)cc1F -2.33%, CC1CC(C)CN(c2oc(-c3ccc(OCc4ccc(Cl)cc4)cc3)nc2C#N)C1 (configuration not stated) 13.6%, O=C(c1ccco1)N(Cc1cccs1)c1ccc(O)cc1 -3.59%, O=C(NCCSc1ccccc1)c1ccco1 -3.87%, CCCCC(CCCC)c1ccc(C=Nc2ccc(/C=C/c3ccnc4ccccc34)cc2)cc1 -8.04%, OC(CBr)CN1CCCCC1 (configuration not stated) -5.74%, CC(C)(C)n1ncc2c(=O)n(Cc3c(Cl)cccc3Br)cnc21 -20%, Cc1csc(NCC(=O)c2c[nH]c3ccccc23)n1 -13.2%, O=C(C[n+]1ccncc1)c1ccc2c(c1)CCCC2 13.6%, O=C(c1cnn2c1NC(=C1CC1)C=C2C(F)F)N1CCc2ccccc2C1 6.45%, COc1cc(OC)c2c(C)cc(=O)oc2c1C(CCN1CCCCC1)c1ccc(N(C)C)cc1 (configuration not stated) -18.3%, CCOC(=O)c1sc2nc(CSCC(=O)OCc3ccc(C(=O)OC)o3)[nH]c(=O)c2c1C -1.9%, COc1ccc(C2Nc3ccc(NC(=O)COC(C)=O)cc3C(=O)N2Cc2ccccc2)cc1COc1ccc(NC(C)=O)cc1 (configuration not stated) -3.55%, OC(Cc1ccc2ccccc2n1)c1ccc(Cl)c(Cl)c1 (configuration not stated) -4.3%, O=C(COC(=O)c1ccccc1OCCOc1ccccc1)Nc1cccc(Br)c1 8.01%, Cc1ccc(-n2ncc3c(NCCCn4ccnc4)ncnc32)cc1Cl -5.38%, O=C(COC(=O)CCCN1C(=O)c2cccc3cccc(c23)C1=O)NC1CCS(=O)(=O)C1 (configuration not stated) -17.4%, CN=C1S/C(=C\c2c(OC)cc(OC)cc2OC)C(=O)N1C -1.06%, CCOC(=O)c1ccc(CS(=O)c2ccc(Cl)cc2)o1 (configuration not stated) 2.29%, CCc1ccc(OCCCn2c(CCCNC(=O)C3CCCCC3)nc3ccccc32)cc1 7.45%, C/C=C/NNC(=O)Cc1ccc(OC)cc1 -0.0345%, C#CCOCCOCCOCCNc1nc(N2CCN(C(=O)[C@H](CCC(=O)O)n3cc(CN)nn3)CC2)nc(N2CCN(C(=O)[C@H](CCC(=O)O)n3cc(CN)nn3)CC2)n1 -21.9%, CSc1n[nH]c(-c2ccco2)n1 7.75%, O=C1C[C@H]2C=CCc3cccc(c32)CN1Cc1ccccc1 -2.58%, CC(C)(C)c1ccc(S(=O)(=O)Nc2ccc(O)c(Sc3nc4ccccc4s3)c2)cc1 -27%, O=C(CCS(=O)(=O)c1ccccc1)N(Cc1cccnc1)c1nc2c(F)cccc2s1 -0.704%, OC[C@@H]1O[C@H](n2cnc3c(SCc4ccccc4)ncnc32)[C@H](O)[C@H]1O 3.88%, Cc1c(CCO)sc[n+]1CC(=O)c1ccc2ccccc2c1 -4.18%, COc1cc2nc(C#Cc3nc4cc(OC)c(OC)cc4[nH]3)[nH]c2cc1OC 3.58%, CNc1ccc(-c2nc(-c3ccco3)no2)cc1[N+](=O)[O-] -8.06%, O=C1/C(=C\c2ccccc2Cl)SC(=S)N1CCC(=O)N1CCCc2ccccc21 2.46%, CCOc1nc(NCCN2CCOCC2)nc(Nc2ccc(C)cc2)n1 -1.38%

Potency, active:
C#CCOCCOCCOCCNc1nc(N2CCN(C(=O)CCCCCCCCCCNC(=O)Cn3cc(CCCCCN)nn3)CC2)nc(N2CCN(C(=O)CCCCCCCCCCNC(=O)[C@H](CO)n3cc(CCCSC)nn3)CC2)n1 39.8 µM, CCc1ccc2nc3sc(C(=O)Nc4nnc(CC)s4)c(N)c3cc2c1 44.7 µM, c1ccc2cc3c(NCCN4CCOCC4)ccnc3cc2c1 17.8 µM, COc1ccc2c(c1)c(=Cc1ccc(N(C)C)cc1)c1cc(-c3ccccc3)[n+](C)n12 4.47 µM, Cc1ccc(Cl)cc1NC(=O)/C(C#N)=C\c1cn(Cc2ccc(F)cc2)c2ccccc12 89.1 µM, CN(C)CCNC(=O)c1ccc(Cl)c2cc3ccccc3nc12 11.2 µM, CNCCCOc1cc2nc(N3CCCN(C)CC3)nc(NC3CCN(C)CC3)c2cc1OC 22.4 µM, Cc1cc(C)c2nc3nc(C)cc(C)c3c(N)c2c1 39.8 µM, N#Cc1ccc[n+](CC(=O)c2ccc(O)c(O)c2)c1 2 µM, c1ccc(CSc2nnc(-c3ccco3)c(-c3ccco3)n2)cc1 56.2 µM, Cc1ccc(C(=O)O)cc1-c1ccc(/C=C2\SC(=O)N(CC(=O)Nc3ccc4c(c3)OCO4)C2=O)o1 39.8 µM
